Source: PubChem BioAssay
Calls of active or inactive are those of the source.

Legend:
[1] = anti-His antibody binders, primary screen, artefact control for SMM control protein annotation, biochemical, small-molecule microarray, 635 nm fluorescence (AID 1128); details: anti-His Alexa647 antibody binding, higher = more signal;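 also: score merges feature fluorescence with signal-to-noise for each printed compound spot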
[2] = system: Human papillomavirus type 1a E7 protein (residues 1-88); test: HPV1a E7 small-molecule binders, primary screen, biochemical, small-molecule microarray, residues 1-88, 635 nm (AID 1129); details: small-molecule microarray binding, fluorescence 635 nm; higher = more signal
[3] = molecular target: Focal adhesion kinase 1 (Homo sapiens) (UniProt Q05397); test: small-molecule microarray binders of FAK, primary screen, biochemical, 635/667 nm fluorescence, BSA, DTT (AID 1130); details: PTK2 binding, 635 nm fluorescence, higher = more signal;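 also: composite of spot emission at 667 nm and signal to noise over triplicate slides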
[4] = system: Fibrinogen (Alexa647-labelled); test: fibrinogen binders on compound microarrays, profiling panel, artefact control for SMM control-protein annotation, biochemical, small-molecule microarray, 635/667 nm fluorescence (AID 1131); details: fibrinogen-A647 binding fluorescence, higher = more signal;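 also: z-score merges 667 nm fluorescence with per-spot signal-to-noise over triplicate slides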
[5] = molecular target: Follistatin (Homo sapiens) (UniProt P19883); test: follistatin binders on small-molecule microarrays, primary screen, biochemical, small-molecule microarray, 635/667 nm fluorescence (AID 1132); details: FST binding, 635 nm fluorescence, higher = more signal
[6] = molecular target: Fibroblast growth factor 2 (Homo sapiens) (UniProt P09038); test: FGF2 binders on small-molecule microarrays, primary screen, biochemical, small-molecule microarray, 635/667 nm fluorescence (AID 1133); details: small-molecule microarray binding, FGF2, fluorescence 635/667; higher = more signal
[7] = mitochondrial membrane potential change in A549 cells, profiling panel, cell-based, JC-1 fluorescence, basal, 24 h, 100 nL (AID 1138); details: higher = more signal;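 also: A549 lung adenocarcinoma cells under basal conditions with no added stimulus; test concentration not given here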
Lefty1 = Lefty1 binders on small-molecule microarrays, primary screen, biochemical, small-molecule microarray, 635/667 nm fluorescence (AID 1139); details: small-molecule microarray binding, fluorescence 635/667; higher = more signal
[8] = system: wheat germ agglutinin (Triticum aestivum), Alexa647-labelled; test: wheat germ agglutinin binders on compound microarrays, profiling panel, artefact control for SMM control-protein annotation, biochemical, small-molecule microarray, 635/667 nm fluorescence (AID 1140); details: WGA-A647 binding, 635 nm fluorescence, higher = more signal;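 also: score merges 667 nm feature emission with signal to noise over triplicate slides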
[9] = molecular target: Luciferin 4-monooxygenase (Photinus pyralis) (UniProt P08659); test: firefly luciferase enzyme inhibitors, primary screen, biochemical, luminescence, purified enzyme, 2006 set (AID 1141); details: SteadyGlo luminescence, 30 min, higher = more signal, called active from +8 up or from −8 down;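 also: cell-free assay with purified firefly luciferase at 100 ng per well in PBS; test concentration not given here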
Sequence of Luciferin 4-monooxygenase (Photinus pyralis) (P08659 whole entry, looked up): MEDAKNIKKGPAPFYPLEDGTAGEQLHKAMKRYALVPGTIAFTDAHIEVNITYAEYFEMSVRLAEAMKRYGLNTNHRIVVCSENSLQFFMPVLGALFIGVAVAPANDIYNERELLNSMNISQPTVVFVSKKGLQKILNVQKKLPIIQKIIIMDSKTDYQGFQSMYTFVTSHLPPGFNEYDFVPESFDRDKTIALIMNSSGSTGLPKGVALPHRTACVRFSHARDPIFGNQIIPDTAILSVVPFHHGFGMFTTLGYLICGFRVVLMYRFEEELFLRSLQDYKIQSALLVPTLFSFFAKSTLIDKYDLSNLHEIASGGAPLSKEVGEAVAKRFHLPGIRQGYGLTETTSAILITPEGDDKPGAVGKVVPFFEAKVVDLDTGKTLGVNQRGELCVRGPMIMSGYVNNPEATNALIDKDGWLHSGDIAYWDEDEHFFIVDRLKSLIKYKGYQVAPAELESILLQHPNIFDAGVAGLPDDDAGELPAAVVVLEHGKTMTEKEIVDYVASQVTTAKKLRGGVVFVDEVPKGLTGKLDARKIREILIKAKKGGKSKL

Sequence of Fibroblast growth factor 2 (Homo sapiens) (P09038 whole entry, looked up): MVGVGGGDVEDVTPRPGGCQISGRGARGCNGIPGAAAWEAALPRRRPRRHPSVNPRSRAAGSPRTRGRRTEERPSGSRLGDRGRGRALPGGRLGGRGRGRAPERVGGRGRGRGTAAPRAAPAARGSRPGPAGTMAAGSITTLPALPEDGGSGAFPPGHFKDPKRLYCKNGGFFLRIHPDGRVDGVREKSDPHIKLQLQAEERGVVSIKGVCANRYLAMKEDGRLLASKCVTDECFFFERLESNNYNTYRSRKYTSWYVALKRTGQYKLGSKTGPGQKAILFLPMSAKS
Sequence of Follistatin (Homo sapiens) (P19883 whole entry, looked up): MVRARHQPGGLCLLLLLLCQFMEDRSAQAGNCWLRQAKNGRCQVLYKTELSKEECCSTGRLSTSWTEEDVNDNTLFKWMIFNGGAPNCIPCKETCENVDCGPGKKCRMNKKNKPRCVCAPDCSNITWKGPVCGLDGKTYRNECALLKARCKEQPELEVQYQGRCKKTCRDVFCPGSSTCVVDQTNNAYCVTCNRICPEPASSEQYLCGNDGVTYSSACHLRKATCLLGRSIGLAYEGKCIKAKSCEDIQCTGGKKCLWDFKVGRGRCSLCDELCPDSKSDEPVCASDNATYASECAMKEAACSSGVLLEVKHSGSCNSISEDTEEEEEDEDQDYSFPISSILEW
Sequence of Focal adhesion kinase 1 (Homo sapiens) (Q05397 whole entry, looked up): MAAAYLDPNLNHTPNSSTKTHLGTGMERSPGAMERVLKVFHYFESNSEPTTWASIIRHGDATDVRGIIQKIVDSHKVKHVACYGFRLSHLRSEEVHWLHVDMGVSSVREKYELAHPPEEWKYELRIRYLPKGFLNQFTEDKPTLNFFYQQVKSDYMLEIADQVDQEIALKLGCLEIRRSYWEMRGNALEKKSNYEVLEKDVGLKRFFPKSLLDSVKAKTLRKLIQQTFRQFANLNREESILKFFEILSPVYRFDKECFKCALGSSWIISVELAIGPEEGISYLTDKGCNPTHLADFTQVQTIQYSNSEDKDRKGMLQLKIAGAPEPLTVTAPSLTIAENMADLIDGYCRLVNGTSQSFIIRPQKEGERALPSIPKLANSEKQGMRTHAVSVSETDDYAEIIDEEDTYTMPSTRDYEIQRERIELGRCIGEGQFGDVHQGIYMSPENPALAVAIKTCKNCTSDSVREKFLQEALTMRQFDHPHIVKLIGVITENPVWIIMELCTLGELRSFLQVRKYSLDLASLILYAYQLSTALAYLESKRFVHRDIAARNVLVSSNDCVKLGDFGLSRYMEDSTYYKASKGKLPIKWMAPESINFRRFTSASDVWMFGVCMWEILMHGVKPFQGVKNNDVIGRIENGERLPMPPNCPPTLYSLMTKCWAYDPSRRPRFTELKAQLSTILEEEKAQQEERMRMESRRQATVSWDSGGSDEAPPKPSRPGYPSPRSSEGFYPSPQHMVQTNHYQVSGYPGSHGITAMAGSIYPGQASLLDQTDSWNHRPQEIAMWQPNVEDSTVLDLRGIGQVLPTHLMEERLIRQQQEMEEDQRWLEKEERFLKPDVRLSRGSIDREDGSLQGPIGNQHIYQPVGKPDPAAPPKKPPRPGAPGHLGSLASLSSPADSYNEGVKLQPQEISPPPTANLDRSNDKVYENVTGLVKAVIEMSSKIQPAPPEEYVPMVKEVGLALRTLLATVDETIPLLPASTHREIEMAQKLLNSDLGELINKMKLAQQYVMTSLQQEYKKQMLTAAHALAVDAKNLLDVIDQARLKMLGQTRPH

SMILES	composite z-score [1]	composite z-score [2]	composite z-score [3]	composite z-score [4]	composite z-score [5]	composite z-score [6]	z-score [7]	composite z-score (Lefty1)	composite z-score [8]	z-score [9]
CC1CC/C=C\[C@H]2OC34C=CCN(CCN5CCOCC5)C(=O)[C@H]3N(CCCO)C(=O)[C@@H]4C2C(=O)O1 (stereo not given in full)	0.549	-1.13	-0.381	-1.22	-0.298	-0.311	-0.296	-0.265	-0.133	0.201 (inactive)
CCCCCC1=C2CNC(CC(C)C)(C(=O)OC)C=C2C(C)C1=O (stereo not given)	0.654	1.17	1.61	0.955	-0.127	-0.544	0.326	-0.145	0.955	-0.0622 (inactive)
COc1ccc([Si](C)(C)[C@@H]2[C@@H](CC(=O)N3CCC[C@H]3CO)O[C@]3(C(=O)N(Cc4ccc(N5CCOC5=O)cc4)c4ccccc43)[C@H]2C)cc1	1.02	0.783	0.939	0.867	0.441	0.672	0.735	0.646	0.471	-1.83 (inactive)
C[C@@H]1ON(c2ccc(I)cc2)[C@H](c2cccc(NC(=O)OCC3c4ccccc4-c4ccccc43)c2)[C@H]1C(=O)N1C(=O)OC[C@H]1Cc1ccccc1	0.296	0.506	-0.0828	0.544	0.566	0.249	1.37	0.593	0.334	-1.24 (inactive)
[N-]=[N+]=Nc1ccccc1C[C@]1(C(=O)N2CCOCC2)N=C(c2ccc(OCCCO)cc2)O[C@H]1c1ccccc1N=[N+]=[N-]	2.37	1.19	1.08	0.96	1.41	1.79	0.268	1.41	0.97	-4.36 (inactive)
CC(C)N1C(=O)C[C@@](C(=O)NCCN2CCOCC2)(c2ccc([N+](=O)[O-])cc2)[C@H]1c1ccc(CO)cc1	2.67	-0.886	-0.455	-0.591	0.178	-0.588	-0.143	-0.516	0.869	1.42 (inactive)
CCCNC(=O)[C@@]1(Sc2ccc(C)cc2)CC(=O)N(Cc2ccccc2Cl)[C@@H]1c1ccc(CO)cc1I	0.977	-0.157	0.313	0.22	-0.328	-1.08	0.685	-0.896	0.202	0.718 (inactive)
CC(C)C[C@H]1NC(=O)C([C@@H](C)OCc2ccccc2)NC(=O)[C@@]23C(=O)N[C@@H](Cc4ccccc4)C2[C@H](C)[C@@]2(C)O[C@H]2C3/C=C/C/C=C\CNC1=O (stereo not given in full)	1.42	1	0.231	0.504	1.24	0.434	0.487	1.01	0.999	-0.53 (inactive)
COc1ccc(C(=O)Nc2cccc(CN3C(=O)[C@@]4(O[C@@H](CC(=O)N5CCC[C@H]5CO)[C@H]([Si](C)(C)c5ccc(OC)cc5)[C@H]4C)c4ccccc43)c2)cc1	1.39	1.03	0.988	0.875	1.08	1.1	1.53	0.703	0.7	-0.599 (inactive)
COc1ccc(C(O)C2C=CC3C(=O)N(C)C(=O)C3N2N(c2ccccc2)c2ccccc2)cc1 (stereo not given)	2.06	0.906	0.167	0.805	1.03	0.149	1.25	-0.729	1.28	0.322 (inactive)
O=C1NC(=O)C2C1C=CC(C(O)c1ccc([N+](=O)[O-])cc1)N2Nc1ccccn1 (stereo not given)	0.753	0.175	-0.329	0.0114	-0.12	-0.163	-0.0893	-0.262	-0.0047	-1.48 (inactive)
CN1C(=O)C2C(C1=O)C1C=C(CCCO)C2C(C2CC2)N1Cc1cccc(OC(F)(F)F)c1 (stereo not given)	1.37	0.925	1.35	0.0349	-0.0603	-0.862	-0.198	0.0613	1.04	-0.478 (inactive)
CC(C)C(=C=CC[C@H](O)c1ccccc1OCCO)C[C@H](O)c1cc(Cl)cc(Cl)c1O	-0.287	1.15	0.0701	0.866	1.09	0.285	0.686	1.27	1.16	-1.38 (inactive)
C=CC[C@@]12N=C(c3ccc(OCCCO)cc3)O[C@@H]1c1ccccc1N(CCC)C2=O	2.58	1.22	0.359	0.512	1.52	1.72	2.58	1.31	0.777	-2.23 (inactive)
CN(C)CCCCNC(=O)[C@H]1C[C@H]2C(=O)N3CCC[C@H]3C(=O)N2[C@H]1c1cccc(OCCO)c1	1.96	0.74	1.02	0.311	1.21	0.382	-0.159	0.365	1.15	0.83 (inactive)
COc1ccc([Si](C)(C)[C@H]2[C@H](CC(=O)N3CCC[C@H]3CO)O[C@@]3(C(=O)N(Cc4ccc(N5CCCCC5=O)cc4)c4ccccc43)[C@@H]2C)cc1	0.952	1.17	0.516	0.655	1.27	1.17	1.39	1.49	0.513	0.627 (inactive)
CC1=C([C@H](O)CCc2ccccc2)[C@H](CO)n2c(=O)n(-c3ccccc3)c(=O)n2C1	-0.56	-0.37	-0.168	-0.178	0.155	0.302	1.18	0.27	-0.137	-0.728 (inactive)
CCCCC(O)C1C=CC2C(=O)N(c3ccccc3)C(=O)C2N1Nc1ccc([N+](=O)[O-])cc1 (stereo not given)	0.709	1.24	1.16	0.992	0.825	-0.458	-0.52	0.264	0.68	1.89 (inactive)
COc1ccc(C(O)C2C=CC3C(=O)N(c4ccccc4)C(=O)C3N2Nc2ccc([N+](=O)[O-])cc2)c2ccccc12 (stereo not given)	0.57	1.25	0.846	1	0.91	0.54	-1.56	0.0679	1.21	1.19 (inactive)
CC(C)(C)N1CC=CC23O[C@@H]4C=CCCOC(=O)C4[C@H]2C(=O)N(CCCCCCO)[C@@H]3C1=O (stereo not given in full)	0.129	0.11	-0.385	-0.959	-0.327	-1.16	0.223	-0.0747	-1.2	-0.876 (inactive)
CO[C@H]1O[C@H](CO)[C@@H](OC(=O)Nc2ccccc2)[C@H](OC(=O)Nc2ccccc2)[C@H]1OC(=O)Nc1ccccc1	2.2	1.26	0.972	1.01	0.943	1.02	0.281	0.389	0.791	1.15 (inactive)
